Compound activity deposited in PubChem by Broad Institute.
Sampled rows, rich in hits. Any-hit rate of the full collection: about 7.8%.
NOMO-1 viab = STK33 inhibitor candidate reducing NOMO-1 cell viability; NOMO-1 AML viability, CellTiter-Glo luminescence, 72 h; inhibition, % (no concentration beside the values); AID 2330; 37,000 compounds, 7.5% hits; in the data active = inhibition above about 80%
Shh pathway inh = blocks Sonic Hedgehog signaling | Shh-LIGHT2 Gli-luciferase reporter, 30 h | inhibition, % (no concentration beside the values) | 22,000 compounds, 2.1% hits | AID 2313;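 active = mean inhibition across valid replicates above about 65%, limit read from the data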;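 note: pathway switched on by Shh-conditioned medium diluted 1 in 25 in low serum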
MITF inh = blocks MITF activity; TRPM1 promoter luciferase, luminescence, 24 h; inhibition, % (no concentration beside the values); 37,000 compounds, 0.28% hits; in the data active = inhibition above about 85%;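 note: human melanocyte line stably carrying TRPM1 promoter luciferase reporter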
Starred values were filed as active, the others as inactive; . = no result shown.

SMILES | NOMO-1 viab | Shh pathway inh | MITF inh
COC1CC(O[C@H]2CC[C@@]3(C)C(CCC4C3CC[C@]3(C)C(C5=CC(=O)OC5)CCC43O)C2)OC(C)C1OC1OC(COC2OC(CO)C(O)C(O)C2O)C(O)C(O)C1O (stereo partly specified) | 119* | 0 | 9
COc1cc2c(cc1O)C[C@H]1c3c(cc(O)c(OC)c3-2)CCN1C | 13 | -31 | 13
CC1OC(n2cnc3c(N)ncnc32)C[C@H]1O (stereo partly specified) | 7 | 20 | -10
O=[N+]([O-])c1c(NCCO)ccc2nonc12 | 6 | . | -14
C/C=C(/C)C(=O)O[C@H]1C(C)=C2[C@H]([C@@H]1OC(=O)CCCCCCC)[C@@](C)(OC(C)=O)C[C@H](OC(=O)CCC)[C@@]1(O)[C@H]2OC(=O)[C@@]1(C)O | 122* | 103* | 105*
